Source: PubChem BioAssay (NCATS)
A number with no mark means an inactive call. Entries that show only a call come without a potency. Activity calls are given as the source filed them. Calls follow the shape of the dose curve; as a rule, active = well fitted inhibition curve with a large enough effect; inconclusive = small, poorly fitted or top-dose-only effect; inactive = flat fitted curve, though single readings scatter. Where a SMILES comes first, the peptide text is derived from it.

The compounds below were run against Luciferin 4-monooxygenase (Photinus pyralis) (UniProt P08659) (assay: Primary firefly luciferase (FLuc) qHTS assay for identification of artifact compounds. (AID 1845220; also: nearly all actives have a fitted effect of over 60% in size)). Settings: purified firefly luciferase, luminescence, 5 min; series mostly up to 54.1 µM.
Method in brief: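 FLuc 10 nM; luciferin 10 uM; ATP 10 uM; Tris-acetate pH 7.6, Mg-acetate 10 mM; 15 min RT preincubation; 5 min reaction; luminescence.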

Row | SMILES | Potency | activity change, negative = inhibition
1 | OC[C@H]1O[C@@H](OCCc2ccccc2)[C@H](O)[C@@H](O)[C@@H]1O | inactive | 
2 | COC(=O)c1ccc(OC)cc1O[C@@H]1O[C@H](CO[C@@H]2OC[C@@H](O)[C@H](O)[C@H]2O)[C@@H](O)[C@H](O)[C@H]1O | inactive | 
3 | CC1(C)C(=O)CCC2(C)C1C(O)C=C1COC(=O)C12O (stereo unspecified) | inactive | 
4 | Cn1cc(Nc2cnccc2C(=O)O)c2cccnc21 | inactive | 
5 | C[C@H]1[C@H](C)CC[C@]2(C(=O)O)CC[C@]3(C)C(=CCC4[C@@]5(C)C[C@@H](O)[C@H](O)C(C)(C)C5CC[C@]43C)[C@H]12 (stereo partly specified) | inactive | 
6 | C/C(=C/CO)CC[C@H]1[C@]2(C)C[C@H](O)CC(C)(C)[C@H]2CC[C@]1(C)O | inactive | 
7 | CSCC[C@H](NC(=O)[C@H](CO)NC(=O)[C@H](CCC(=O)O)NC(C)=O)C(=O)N[C@H](C=O)CC(=O)O (Ac-ESMD-aldehyde) |  | -5.86% [at 11.6 µM]
8 | CCCO[C@@H]1O[C@H](CO)[C@@H](O)[C@H](O)[C@H]1O[C@@H]1OC[C@@H](O)[C@H](O)[C@H]1O | inactive | 
9 | O=C(O)CCc1cccc(O)c1O[C@@H]1O[C@H](CO)[C@@H](O)[C@H](O)[C@H]1O | inactive | 
10 | COCc1c(O)c(C(=O)O)c(C)c2c1OC(=O)c1c(C)cc(O)c(CO)c1O2 | inactive | 
11 | CCC(C)/C=C(C)/C=C/C1=CC2=C(Cl)C(=O)C(C)(OC(C)=O)C(=O)C2=CN1C(CCC(=O)O)C(=O)O (stereo unspecified) | inactive | 
12 | C=C[C@@]1(C)CCC2=C([C@H]1OC(C)=O)[C@H](OC(C)=O)CC1[C@](C)(C(=O)OC)CC[C@H](OC(C)=O)[C@]21C (stereo partly specified) | inactive | 
13 | COC1CC(O[C@H]2CC[C@@]3(C)C(=CC[C@]4(O)C3[C@H](O)[C@@H](O)[C@]3(C)[C@@H]([C@H](C)O)CC[C@@]34O)C2)OC(C)C1OC1CC(OC)C(OC2CC(OC)C(OC3OC(C)C(OC4OC(CO)C(O)C(O)C4O)C(OC)C3O)C(C)O2)C(C)O1 (stereo partly specified) |  | 1.06% [at 11.6 µM]
14 | C/C=C/C=C/C=C/C(=O)N(C)C(C(=O)NC(C)C(=O)N1CCCC1C(N)=O)C(C)C (stereo unspecified) | inactive | 
15 | C/C=C/C=C/C(O)=C1/C(=O)[C@]2(C)C(=O)[C@@](C)(O)[C@H]1[C@H]([C@@]1(C)OC(=O)C(C)=C1O)[C@H]2C(=O)CC/C=C/C | inactive | 
16 | COc1ccc(CC(NC(C)=O)C(=O)O)cc1 (stereo unspecified) | inactive | 
17 | CC(=O)OC[C@]12[C@H](OC(C)=O)[C@H](OC(=O)c3ccccc3)[C@@H]3[C@@H](OC(C)=O)[C@]1(OC3(C)C)[C@H](C)C[C@H](OC(=O)c1ccccc1)[C@@H]2OC(=O)c1ccccc1 | inactive | 
18 | C/C(=C\CCC(C)C1CC(O)C2(C)C3CCC4C(C)(C)C(OC5OCC(O)C(O)C5O)CCC45CC35CC(O)C12C)C(=O)O (stereo unspecified) | inactive | 
19 | COc1cccc(C(=O)NCCNc2nc3cc(C)cc(C)c3cc2C#N)c1 | inactive | 
20 | CN1CCN(C2=Nc3ccccc3Nc3ccc(O)cc32)CC1 | inactive | 
21 | CC[C@@H]1C(=O)O[C@]23C=C[C@@H]4C(C(=O)OC)=CO[C@H](O[C@@H]12)[C@@H]43 | inactive | 
22 | CC(C)NC(=O)c1ccc(C#Cc2ccncc2)cn1 | inactive | 
23 | N[C@@H](CC(=O)Nc1ccc(Oc2cc(F)c(F)cc2Br)cc1)C(=O)O | inactive | 
24 | CC1=CC(=O)CC(C)(C)C1CCC(C)O[C@@H]1O[C@H](CO)[C@@H](O)[C@H](O)[C@H]1O (stereo partly specified) | inactive | 
25 | COc1cc(O)cc2c1C(=O)OC(C)C2 (stereo unspecified) | inactive | 
26 | CC1=C2C(=O)C=C(CO[C@@H]3O[C@H](CO)[C@@H](O)[C@H](O)[C@H]3O)[C@@H]2[C@H]2OC(=O)[C@H](C)[C@@H]2[C@@H](O)C1 | inactive | 
